From PubChem BioAssay (EPA / NIEHS) come the findings set out here.

Calls of active or inactive are those of the source. The calls were made as follows: active = hit-call score of the fitted dose curve at least 0.9, where 1 is the maximum; inactive = score below 0.9.

Signal transducer and activator of transcription 3 (Homo sapiens), sequence (P40763 whole entry, looked up): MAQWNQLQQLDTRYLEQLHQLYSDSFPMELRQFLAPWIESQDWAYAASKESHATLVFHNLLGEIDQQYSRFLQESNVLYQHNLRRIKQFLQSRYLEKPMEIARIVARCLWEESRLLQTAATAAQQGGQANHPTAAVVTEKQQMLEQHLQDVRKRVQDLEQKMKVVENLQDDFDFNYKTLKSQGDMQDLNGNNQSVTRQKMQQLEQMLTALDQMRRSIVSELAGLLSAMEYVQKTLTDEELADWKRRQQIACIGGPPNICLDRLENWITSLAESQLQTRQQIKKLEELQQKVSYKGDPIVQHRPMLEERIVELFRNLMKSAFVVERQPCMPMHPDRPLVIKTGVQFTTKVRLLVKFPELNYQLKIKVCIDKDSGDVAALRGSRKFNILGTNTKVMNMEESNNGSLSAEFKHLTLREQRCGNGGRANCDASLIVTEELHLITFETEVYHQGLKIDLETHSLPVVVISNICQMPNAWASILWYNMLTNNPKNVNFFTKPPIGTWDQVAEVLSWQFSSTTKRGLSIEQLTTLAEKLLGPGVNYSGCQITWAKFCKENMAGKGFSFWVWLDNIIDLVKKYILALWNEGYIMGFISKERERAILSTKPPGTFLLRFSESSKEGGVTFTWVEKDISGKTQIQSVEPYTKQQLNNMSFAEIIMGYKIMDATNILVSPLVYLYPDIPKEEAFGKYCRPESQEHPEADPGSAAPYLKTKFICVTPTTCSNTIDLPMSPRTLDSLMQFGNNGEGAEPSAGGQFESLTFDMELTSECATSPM

Read-out in this assay: Signal transducer and activator of transcription 3 (Homo sapiens) (UniProt P40763)
In words: LTEA_HepaRG_STAT3: Life Technologies and Expression Analysis (LTEA) Assay for Signal transducer and activator of transcription (STAT3) using HepaRG (AID 2283529). The conditions noted are these: mRNA level, 48 h; actives raise or lower the signal. Here is the method: LTEA_HepaRG is a cell based, multiplexed-readout assay that uses HepaRG, a human liver cell line, with measurements taken at 48 hours after chemical dosing on a 96-well plate.LTEA_HepaRG_STAT3 is one of 102 assay component(s) measured in the LTEA HepaRG cell culture assay. It is a marker of Cell proliferation, survival, death.Data from the assay component LTEA_HepaRG_STAT3 was analyzed into 1 endpoint. This assay endpoint, LTEA_HepaRG_STAT3, was analyzed with bidirectional fitting relative to DMSO as the negative control and baseline of activity. Using a type of inducible reporter, measures of mRNA induction for gain or loss-of-signal activity can be used to understand regulation of transcription factor activity. To generalize the intended target to other relatable targets, this assay endpoint is annotated to the dna binding intended target family, where the subfamily is stat protein.
A total of 1060 chemcials from the ToxCast library were tested in eight-point concentration-response experiments. Cell culture and cytotoxicity assays were conducted at Thermo Fisher Scientific's Custom Services facility (Madison, WI). A single lot of human HepaRG cells (Thermo Fisher Scientific, Frederick, MD) was used for the cell culture experiments. 96-well format collagen type I coated plates of human HepaRG cells were prepared using established methods. Briefly, cryopreserved HepaRG cells were thawed, plated at a density of approximately 100,000 cells/well in HepaRG Thaw, Plate, and General Purpose media (HPRG770, Thermo Fisher Scientific), and incubated for 48 hours. 0.5% DMSO was selected as vehicle control to balance the requisite need of DMSO in HepaRG cultures to maintain differentiation (for example, baseline metabolism, proportions of hepatocytes vs. cholangiocytes), while enabling further hepatic receptor pathway activation (for example, PXR and CAR) in response to chemical exposure. 48 hours after plating, the culture medium was replaced with HepaRG Serum-Free Incudtion Media. Cells were exposed to each test chemical in duplicate and maintained in CO2 incubators for another 48 hours. Chemical plates were thawed to room temperature and 200x concentrations of treatment groups were prepared. 8-point conentration-reponse curves were made with the highest exposure at 100 uM, followed by half-log dilutions, all in 0.5% DMSO. Each test plate contained variouse controls, induction positive controls (1mM phenobarbital), cytotoxicity positive controls ([…] aflatoxin B1), vehicle controls (0.5% DMSO), and total lysis controls (0.5% DMSO). Cell morphology images were taken using an Essen IncuCyte FLR automated microscope, with six 96-well plates imaged in about 24 minutes. Images were captured and exported and JPEG files. Spent culture media was transfered to black-well plates for the LDH assay, and remaining media was sorted at -80 C for later use. Cells were treated with RLT buffer and frozen until shipped for gene expression analysis. Total RNA was isolated from the cell suspension in 75 uL of Buffer RLT (Qiagen, Germantown, MD 20874) by Quintiles/Expression Analysis (Durham, NC) using a custom isolation procedure. Total RNA from each plate well was transferred to a preamplification plate. Fluidigm's 96.96 Dynamic ArrayTM (Fluidigm, Amsterdam, the Netherlands) technology was used for gene expression analyses by quantitative reverse transcription polymerase chain reaction (qRT-PCR, performed by Quintiles/Expression Analysis, Durham, NC)89. Standard TaqManTM Assays (Applied Biosystems/ThermoFisher Scientific, Foster City, CA) were used to assess the expression of 93 genes selected based on their selectivity and sensitivity to important hepatic receptors known to be modulated by environmental chemicals; importance in human hepatocyte functionality; and hepatotoxicity. […]
`Clc1cc(Cl)c2c(c1)N=C1CCCCCN1C2`: the compound was called inactive. In the case of `Cc1cccc2ccccc12`, the compound was classed as inactive. On the same count and under the same terms, the value for `CCCCCc1ccc(N)cc1` was “inactive”. The AC50 is the concentration at which the activity in the assay is half-maximal. Turning to `c1ccc(C[n+]2cccc3ccccc32)cc1`, the AC50 was 20.5 µM (active). `C[C@]12CC[C@@H]3c4ccc(O)cc4CC[C@H]3[C@@H]1CC[C@H]2O`: the compound was called inactive. `CCCCCCCC[Si](OCC)(OCC)OCC`: the compound was called inactive. For the compound `O=c1c(-c2ccc(O)cc2)coc2cc(O)cc(O)c12`, the compound was called inactive. `CCCCCCCCOC(=O)c1cc(O)c(O)c(O)c1`: the compound was classed as inactive. Same read-out and setting: then `Clc1ccccc1C(c1ccccc1)(c1ccccc1)n1ccnc1`, with “inactive”. Consider `c1ccc2ccccc2c1`, for which the compound was called inactive. As for `Cc1ncc(CO)c(CO)c1O`, the outcome was inactive. With `O=C1c2ccccc2C(=O)N1CCc1noc(-c2ccc(CN3CCCCCC3)s2)n1`, the outcome was inactive. As to `Cc1cc2c(cc1C(F)(F)F)N(C(=O)Nc1ccc(Oc3cccnc3C)nc1)CC2`, the outcome was inactive. Same read-out and setting: then `CC(C)(c1cc(Br)c(O)c(Br)c1)c1cc(Br)c(O)c(Br)c1`, with “inactive”. On to `Oc1ccccc1`, for which the compound was classed as inactive. The same measure, in the same setting: then `CCCCOC(=O)c1ccc(O)cc1`, with “inactive”; and `Cc1ccc(C(C)C)cc1`, with “inactive”; and `CN1C(=O)CC[C@H]1c1cccnc1`, with “inactive”. Still for that read-out and setting: then `c1ccc2n[nH]nc2c1`, with “inactive”; and `O=C(O)Cn1c(=O)n(Cc2ccc(Br)cc2F)c(=O)c2ccc(Cl)cc21`, with “inactive”.

Take `CN1C(=O)N(c2ccccc2Br)Cc2cnc(Nc3ccc4c(c3)OCC(CO)O4)nc21` (stereo not given): the half-maximal activity concentration (AC50) was 50 µM (active).

With `NC(=O)c1nc(-c2cccc(-c3cc(F)ccc3OCC(F)(F)C(F)(F)F)c2)n[nH]1`, the compound was classed as inactive. Consider `Cc1c2ccccc2c(C)c2c1ccc1ccccc12`, for which the result was inactive.

For `CCCOC(=O)c1cc(O)c(O)c(O)c1`, the compound was called inactive. Still for that read-out and setting: then `CC(C)(C)c1cc(/C=C2\SC(N)=NC2=O)cc(C(C)(C)C)c1O`, with “inactive”. Turning to `COc1cc(C(=O)NC2CCN(C)CC2)ccc1Nc1ncc2c(n1)N(C1CCCC1)CC(F)(F)C(=O)N2C`, the AC50 was 27.3 µM (active). For `CC[C@H](NC(=O)c1cc(F)ccc1NS(=O)(=O)c1cccc2cccnc12)c1ccccc1`, the outcome was inactive. Turning to `COc1cccc([C@H](O)C2CCN(CCc3ccc(F)cc3)CC2)c1OC`, the compound was called inactive.

In the case of `CC/C(=C(/CC)c1ccc(O)cc1)c1ccc(O)cc1`, the AC50 is 90.8 µM (active). `Cc1occc1C(=O)Nc1ccc(C(=O)N2CCC(F)(F)/C(=C\C(=O)N3CCC(N4CCCCC4)CC3)c3ccccc32)cc1`: the call was inactive. For the compound `CN(C[C@@H](CC[N+]12CCC(C3CCCCC3)(CC1)CC2)c1ccc(Cl)c(Cl)c1)C(=O)c1cc(C(F)(F)F)cc(C(F)(F)F)c1`, the compound was classed as inactive. Regarding `O=C=NCCCCCCN=C=O`, the compound was called inactive. Still for that read-out and setting: the value for `Oc1ccc2ccccc2c1` was “inactive”; that for `O=C1O[C@H]([C@@H](O)CO)C(O)=C1O` was “inactive”. For `O=C(OCCCCCCOC(=O)c1ccccc1)c1ccccc1`, the result was inactive.

As for `CCO[Si](CCCNC(N)=O)(OCC)OCC`, the outcome was inactive. Regarding `O=CCCCC=O`, the compound was called inactive. On the same count and under the same terms, then `CCCCCCCCCCCO`, with “inactive”; and `CCCCCCCCOc1ccc(C(=O)c2ccccc2)c(O)c1`, with “inactive”. For `OC12N=C(c3ccccc3)SC1Cc1cc(Cl)ccc12` (stereo not given), the half-maximal activity concentration (AC50) is 0.925 µM (active).
